# PubChem BioAssay AID1014 (NMMLSC, 2008)
# Activity calls are given as the source filed them. Rule as the data show it: active = inhibition of mean fluorescence above about 33%; inactive = the rest.
# Assay: blockers of bacterial quorum-sensing reporter fluorescence – flow cytometry, SAR analogs, SAR follow-up (AID 1014);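 also: Staphylococcus aureus RN6390 with RNAIII-GFP reporter stimulated by AIP; bacteria incubated with compound for 3 hours at 37 °C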
# Conditions: at 20 µM, stronger effect = higher value; inhibition of percent positive cells: measured here: percent reporter-positive cells
SMILES,inhibition of mean fluorescence,inhibition of percent positive cells [%]
Cc1ccc(C)c(S(=O)(=O)c2n[nH]n3c2nc(=O)c2sccc23)c1,35.2% (active),0
COc1cccc(Nc2c(F)c(F)c(F)c(F)c2C(=O)O)c1,-12.9% (inactive),-0.2
O=C(NCC(c1cccnc1)N1CCN(c2ccccc2F)CC1)c1cccs1 (configuration not stated),19.5% (inactive),-0.4
N#Cc1c(NC(=O)COC(=O)CN2C(=O)c3ccccc3C2=O)sc2c1CCCC2,-2.3% (inactive),-0.2
O=C(Nc1ccc2c(c1)OCO2)C1CCN(C(=O)c2cnn(-c3ccccc3)c2-n2cccc2)CC1,-13.6% (inactive),-0.1
CC(C)c1ccc(NC(=O)C(c2ccc3c(c2)OCO3)N2CCCCC2)cc1 (configuration not stated),36.4% (active),-0.7
CCOC(=O)C1CCN(C(C(=O)Nc2ccc3c(c2)OCO3)c2ccccc2)CC1 (configuration not stated),-1% (inactive),-0.4
CCN1CCN(C(C(=O)NC2CCCC2)c2cc3c(cc2[N+](=O)[O-])OCO3)CC1 (configuration not stated),-8.6% (inactive),-0.6
COc1ccc(Nc2nc3c(S(=O)(=O)c4ccc(C(C)(C)C)cc4)nnn3c3ccccc23)cc1,-16.7% (inactive),-0.8
COc1c(F)c(F)c(C(=O)O)c(Nc2cc(C)cc(C)c2)c1F,-29.1% (inactive),-2
CC1CCN(C(C(=O)NC2CCCC2)c2cc3c(cc2[N+](=O)[O-])OCO3)CC1 (configuration not stated),-5.4% (inactive),-1
COc1ccc(C(=O)NCC(c2cccnc2)N2CCN(c3ccccc3F)CC2)cc1OC (configuration not stated),-7.3% (inactive),-1.8
CC(C)c1ccc(NC(=O)C(c2ccc3c(c2)OCO3)N2CCOCC2)cc1 (configuration not stated),2.7% (inactive),-0.1
COc1ccc(NC(=O)C(c2cc3c(cc2[N+](=O)[O-])OCO3)N2CCN(C=O)CC2)cc1 (configuration not stated),-23.1% (inactive),0
O=C(NCC(c1cccnc1)N1CCN(c2ccc(F)cc2)CC1)C1CCCCC1 (configuration not stated),-37% (inactive),0.5
CCOc1ccc(Nc2nc3c(S(=O)(=O)c4ccc(Br)cc4)nnn3c3ccccc23)cc1,-22.8% (inactive),-0.3
O=C(O)c1cccnc1Nc1cccc(SC(F)(F)F)c1,64.5% (active),8.8
CN=C1NC(=O)CC(C(=O)Nc2ccc3ccccc3c2)S1 (configuration not stated),-1.7% (inactive),-0.3

SMILES,inhibition of mean fluorescence,inhibition of percent positive cells [%]
CC(=O)c1c(C)oc2c1cc(O)c1ccccc12,9.1% (inactive),-0.2
Cc1oc2ccc(O)cc2c1C(=O)O,-20.2% (inactive),-0.5
O=C(NCC(c1cccnc1)N1CCc2ccccc21)c1cccc(Br)c1 (configuration not stated),29.6% (inactive),0.1
CCc1ccc(Nc2nc3c(S(=O)(=O)c4ccccc4)nnn3c3ccccc23)cc1,20.8% (inactive),-1.2
CC1CCN(C(C(=O)NC2CCCCC2)c2cc3c(cc2[N+](=O)[O-])OCO3)CC1 (configuration not stated),6% (inactive),0.7
COc1ccc(N2CCN(C(CNC(=O)c3cccc(Cl)c3)c3cccnc3)CC2)cc1 (configuration not stated),-42% (inactive),-1.7
O=C(NCC(c1cccnc1)N1CCN(c2ccc(F)cc2)CC1)c1ccccc1F (configuration not stated),-2.2% (inactive),0.3
Cc1c(Nc2c(C(=O)O)cc([N+](=O)[O-])cc2[N+](=O)[O-])c(=O)n(-c2ccccc2)n1C,-3.7% (inactive),-0.4
CC(=O)c1cc2cc(O)ccc2o1,-1% (inactive),0.8
O=C(NCC(c1cccnc1)N1CCN(c2ccc(F)cc2)CC1)c1cccs1 (configuration not stated),20.1% (inactive),-0.3
O=C(O)c1c(F)c(F)c(F)c(F)c1Nc1cccc(C(F)(F)F)c1,6% (inactive),-0.1
Cc1ccc2occ(/C=C/C(=O)c3ccc(O)cc3)c(=O)c2c1,-0.6% (inactive),-0.1
CCc1ccc(Nc2nc3c(S(=O)(=O)c4ccc(C(C)(C)C)cc4)nnn3c3ccccc23)cc1,3.7% (inactive),-0.1
CCOC(=O)c1c(-c2cc(Br)c(OC)c(Br)c2)oc2ccc(O)cc12,-2.7% (inactive),-0.6
CC(C)c1ccc(S(=O)(=O)c2n[nH]n3c2nc(=O)c2ccccc23)cc1,80.5% (active),22.1
O=C(O)c1ccccc1Nc1cccc2c1C(=O)c1ccccc1C2=O,58.7% (active),10
O=C(NCC(c1cccnc1)N1CCN(c2ccccc2)CC1)c1ccc(F)cc1 (configuration not stated),-24.9% (inactive),-0.8
CC(=O)c1cc2c(cc1NC(=O)CN1CCN(C(=O)c3ccco3)CC1)OCO2,-5.2% (inactive),-0.1
